For 17 compounds, composite z-score and z-score results are on record in PubChem BioAssay.

Activity calls are given as the source filed them.

The subject of test [1] is Plasmodium falciparum Sir2 (PF13_0152, Sir2A). Nature of the test: Plasmodium falciparum Sir2A binding compounds – biochemical, small-molecule microarray, 635 nm fluorescence, primary screen (AID 1098).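 Note: score merges spot fluorescence intensity with its signal-to-noise ratio.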 To be noted: fluorescence 635 nm, higher = more signal.
Test [2] is described as follows: probe aDKK1 binding to arrayed compounds – biochemical, biotinylated probe, 635/667 nm fluorescence, primary screen (AID 1099).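 Note: score merges 667nm spot fluorescence with signal to noise across triplicate slides; reference of the scale not given here.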 As to conditions: small-molecule microarray, higher = more signal.
Test [3] is described as follows: probe aCHRDL2 binding to arrayed compounds – biochemical, biotinylated probe, 635/667 nm fluorescence, primary screen (AID 1100). As to conditions: small-molecule microarray, higher = more signal.
The nature of test [4]: change in splice reporter luminescence, either direction, cell-based, HEK293, spliceosome inhibition project, primary screen (AID 1101).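 Note: HEK293 cells carrying a splicing-competent luciferase reporter gene; test concentration not given here.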 To be noted: HEK293 splicing luciferase reporter, 24 h, higher = more signal, called active from +8 up or from −8 down.
For test [5], the target named is Fibroblast growth factor 10 (Homo sapiens) (UniProt O15520). Nature of the test: compounds binding fibroblast growth factor 10 – biochemical, small-molecule microarray, 635 nm fluorescence, primary screen (AID 1102). As to conditions: FGF10 binding, fluorescence 635 nm, higher = more signal.
Test [6] relates to glycogen synthase kinase-3 (GSK3A per assay name; protocol says GSK3B). Nature of the test: compounds binding glycogen synthase kinase-3 – biochemical, small-molecule microarray, 635 nm fluorescence, GSK3A, primary screen (AID 1103). Note: the record names both GSK3A and GSK3B. As to conditions: fluorescence 635 nm, higher = more signal.
Test [7] concerns the target Epidermal growth factor receptor (Homo sapiens) (UniProt P00533). Description: compounds binding epidermal growth factor receptor – biochemical, small-molecule microarray, 635 nm fluorescence, primary screen (AID 1104).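 Note: score merges 667 nm emission intensity with spot signal to noise over triplicate slides.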 As to conditions: EGFR binding, higher = more signal.
Test [8] deals with Follistatin-related protein 3 (Homo sapiens) (UniProt O95633). Description: compounds binding follistatin-related protein 3 – biochemical, small-molecule microarray, 635 nm fluorescence, primary screen (AID 1105).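 Note: score merges emission near 667 nm and signal to noise per printed spot across three slides.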 As to conditions: FSTL3 binding, higher = more signal.
The target in test [9] is Dickkopf-related protein 1 (Homo sapiens) (UniProt O94907). Nature of the test: small molecules binding DKK1 protein – biochemical, small-molecule microarray, 635 nm fluorescence scan, primary screen (AID 1106).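 Note: score merges emission near 667 nm with signal to noise over three replicate slides.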 As to conditions: higher = more signal.
Test [10] relates to Inhibin beta A chain (activin A). Description: small molecules binding activin A – biochemical, small-molecule microarray, 635 nm fluorescence scan, primary screen (AID 1107).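 Note: mouse activin A protein probed at 4.33 µg/mL on printed slides; score merges bound-protein fluorescence near 667 nm with spot signal-to-noise.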 As to conditions: INHBA, higher = more signal.

Sequence of Epidermal growth factor receptor (Homo sapiens) (P00533 whole entry, looked up): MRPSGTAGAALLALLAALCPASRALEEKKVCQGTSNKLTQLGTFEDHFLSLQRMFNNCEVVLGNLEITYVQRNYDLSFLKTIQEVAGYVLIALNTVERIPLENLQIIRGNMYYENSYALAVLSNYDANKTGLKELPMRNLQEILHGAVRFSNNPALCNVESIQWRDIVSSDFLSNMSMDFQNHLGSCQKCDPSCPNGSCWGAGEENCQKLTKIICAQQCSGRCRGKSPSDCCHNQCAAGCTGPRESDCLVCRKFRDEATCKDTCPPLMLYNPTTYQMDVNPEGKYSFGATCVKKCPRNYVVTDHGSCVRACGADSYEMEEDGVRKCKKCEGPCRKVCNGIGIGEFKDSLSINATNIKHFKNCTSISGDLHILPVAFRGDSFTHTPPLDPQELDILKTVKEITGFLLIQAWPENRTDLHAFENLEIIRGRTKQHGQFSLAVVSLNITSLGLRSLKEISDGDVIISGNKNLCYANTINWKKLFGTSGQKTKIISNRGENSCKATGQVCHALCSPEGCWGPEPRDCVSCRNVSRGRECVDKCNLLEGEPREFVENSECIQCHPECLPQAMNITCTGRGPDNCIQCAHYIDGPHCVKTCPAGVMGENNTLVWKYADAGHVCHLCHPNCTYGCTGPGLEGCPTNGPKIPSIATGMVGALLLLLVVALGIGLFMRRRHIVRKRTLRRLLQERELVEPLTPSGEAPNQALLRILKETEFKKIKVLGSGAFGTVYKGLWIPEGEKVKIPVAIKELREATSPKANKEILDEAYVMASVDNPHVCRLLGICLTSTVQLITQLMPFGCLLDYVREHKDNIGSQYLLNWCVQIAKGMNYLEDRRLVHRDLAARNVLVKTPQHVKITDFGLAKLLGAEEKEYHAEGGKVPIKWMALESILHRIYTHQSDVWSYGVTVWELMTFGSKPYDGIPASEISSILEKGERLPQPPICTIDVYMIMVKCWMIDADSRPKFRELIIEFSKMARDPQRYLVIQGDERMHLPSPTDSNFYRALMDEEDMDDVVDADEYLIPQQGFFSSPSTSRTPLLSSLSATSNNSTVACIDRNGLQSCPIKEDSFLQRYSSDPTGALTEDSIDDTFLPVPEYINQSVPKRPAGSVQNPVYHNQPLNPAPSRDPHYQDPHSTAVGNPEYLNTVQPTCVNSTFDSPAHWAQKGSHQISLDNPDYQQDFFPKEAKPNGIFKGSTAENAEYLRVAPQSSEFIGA
Sequence of Dickkopf-related protein 1 (Homo sapiens) (O94907 whole entry, looked up): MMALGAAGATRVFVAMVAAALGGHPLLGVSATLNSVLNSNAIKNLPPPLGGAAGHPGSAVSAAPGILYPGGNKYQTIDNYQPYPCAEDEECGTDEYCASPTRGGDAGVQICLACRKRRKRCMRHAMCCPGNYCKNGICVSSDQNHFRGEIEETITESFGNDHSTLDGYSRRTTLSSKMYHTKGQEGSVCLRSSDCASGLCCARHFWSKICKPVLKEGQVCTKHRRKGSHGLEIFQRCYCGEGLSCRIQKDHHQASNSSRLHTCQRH
Sequence of Follistatin-related protein 3 (Homo sapiens) (O95633 whole entry, looked up): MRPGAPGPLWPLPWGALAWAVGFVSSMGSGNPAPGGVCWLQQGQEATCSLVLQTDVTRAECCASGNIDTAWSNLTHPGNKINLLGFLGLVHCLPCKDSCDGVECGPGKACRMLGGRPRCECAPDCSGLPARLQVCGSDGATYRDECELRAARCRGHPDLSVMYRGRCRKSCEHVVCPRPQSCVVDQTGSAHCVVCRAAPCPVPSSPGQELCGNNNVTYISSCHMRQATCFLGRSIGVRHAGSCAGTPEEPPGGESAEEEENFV
Sequence of Fibroblast growth factor 10 (Homo sapiens) (O15520 whole entry, looked up): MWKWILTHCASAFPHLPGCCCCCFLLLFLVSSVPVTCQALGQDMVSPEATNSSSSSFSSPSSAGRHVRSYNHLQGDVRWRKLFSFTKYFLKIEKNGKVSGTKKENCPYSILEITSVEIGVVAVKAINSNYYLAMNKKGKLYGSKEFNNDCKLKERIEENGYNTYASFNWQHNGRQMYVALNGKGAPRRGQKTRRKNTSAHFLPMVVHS

With `O=C(CS)NCCCCCCNC(=O)[C@@H]1C[C@@H]2C(=O)NCC(=O)N2[C@@H]1c1cccc(OCCO)c1`, the composite z-score is 1.49 in test [1]; -0.293 in test [2]; 0.632 in [3]; 0.331 in test [5]; 0.837 in test [6]; -0.149 in test [7]. For the same compound, the results for the composite z-score in [8], in [9] and in test [10] were -0.16, 0.139 and -0.755, respectively. Moreover, the z-score in test [4] was 0.288 (inactive).

On to `C=CCN1C(=O)[C@]2(O[C@H](CCn3cc([C@H](O)c4ccccc4)nn3)[C@@H]([Si](C)(C)c3ccc(OC)cc3)[C@@H]2C)c2cc(N3CCC3=O)ccc21`, for which the composite z-score in test [1] is 1.48; in test [2] it was -0.29; in test [3] it was 0.224; in test [5], 0.864; in test [6], 0.169; in test [7], 0.0043. In addition, the composite z-score in test [8] is 0.306; in test [9], 0.815; in [10] it was 0.619. In addition, the z-score in [4] was -0.619 (inactive).

As for `CC(CO)N1C(=O)[C@@H]2C3C(=O)OCCC/C=C\[C@H]3OC23C=CCN(C(C)(C)C)C(=O)[C@@H]13` (stereo not given in full), the composite z-score in test [1] is 0.205; in test [2], -0.349; in test [3], -0.522; in test [5] it was 0.259; in [6], -0.0474; in [7], -0.325. In addition, the composite z-score in [8] amounted to 0.0856; in test [9] it was 0.113; in test [10], 0.0635. Moreover, the z-score in test [4] is 0.742 (inactive).

For the compound `O=C1O[C@H](c2ccccc2)[C@H](c2ccccc2)N2[C@H]1[C@@H](C(=O)N1CCCCCCC1)[C@]1(C(=O)Nc3ccc(C#CC4=CCCCC4)cc31)[C@H]2c1ccc(OCCO)cc1`, the composite z-score worked out at 1.87 in [1]; 2.63 in [2]; 1.36 in [3]; 1.46 in [5]; 1.36 in test [6]; 1.68 in test [7]. The composite z-score turned out to be 1.66 in test [8], 2.4 in test [9] and 1.88 in test [10]. Moreover, in test [4], the z-score is -1.68 (inactive).

For the compound `NC(=O)[C@@H]1[C@H]2C(=O)O[C@H](c3ccccc3)[C@H](c3ccccc3)N2[C@H](c2ccc(O)cc2)[C@@]12C(=O)Nc1ccccc12`, the composite z-score is 0.0555 in test [1]; -0.109 in test [2]; 0.798 in test [3]; -0.433 in test [5]; -1.04 in test [6]; -0.49 in test [7]. Besides, the composite z-score in test [8] was -1.06; in [9] it was -1.91; in [10] it was -0.638. In addition, the z-score in test [4] is -0.936 (inactive).

Regarding `C=CCOC(=O)[C@H]1[C@@H]2C(=O)O[C@@H](c3ccccc3)[C@@H](c3ccccc3)N2[C@@H](c2ccc(OCCOC(=O)[C@H]3C[C@H]4C(=O)N[C@@H](CCCC[N+](C)(C)C)C(=O)N4[C@H]3c3ccc(O)cc3)cc2)[C@]12C(=O)Nc1ccc(I)cc12`, the composite z-score is 1.48 in test [1]; 0.177 in [2]; -0.228 in test [3]; 0.332 in test [5]; 0.86 in test [6]; 0.0741 in [7]. Further, the composite z-score amounted to 0.803 in test [8], 1.41 in [9] and 0.225 in [10]. Further, the z-score in test [4] is 1.2 (inactive).

Take `CCOC(=O)C[C@H]1[C@H](OC(=O)c2ccccc2-c2ccccc2)[C@@H](NC(=O)CC(C)C)c2cc(OCCCO)ccc2N1C(=O)Cc1ccc(OC)cc1`: the composite z-score in test [1] was 0.0681; in [2], -0.235; in [3], 0.0198; in [5] it was 0.215; in test [6] it was -0.199; in test [7] it was -0.0484. The composite z-score is -0.305 in test [8], -0.239 in [9] and 0.328 in test [10]. Moreover, the z-score in test [4] was -0.284 (inactive).

Take `COc1cc(NN2C(C(O)c3ccco3)C=CC3C(=O)N(c4ccccc4)C(=O)C32)cc(OC)c1OC` (stereo not given): the composite z-score in test [1] was 1.69; in [2], 0.157; in test [3], 0.485; in test [5], -0.0151; in test [6], -0.0659; in test [7], -0.395. Also, the values for the composite z-score in test [8], in [9] and in [10] were 0.373, -0.21 and 0.914, respectively. In addition, the z-score in test [4] is 0.523 (inactive).

For the compound `C=CCN1C(=O)[C@]2(O[C@H](CCn3cc([C@H](O)c4ccccc4)nn3)[C@@H]([Si](C)(C)c3ccc(OC)cc3)[C@@H]2C)c2ccccc21`, the composite z-score was 0.474 in test [1]; -0.291 in test [2]; 0.414 in test [3]; -0.364 in test [5]; -0.781 in [6]; -1.25 in [7]. Also, the composite z-score is -0.581 in [8], -0.651 in [9] and 0.162 in [10]. Moreover, in test [4], the z-score is 3.39 (inactive).

For the compound `COCCOC(=O)N1C(=O)[C@@]2(c3cc(C#CCCO)ccc31)[C@H](C(N)=O)[C@H]1C(=O)O[C@H](c3ccccc3)[C@H](c3ccccc3)N1[C@@H]2c1ccc(O)cc1`, the composite z-score was 1.22 in test [1]; -0.163 in test [2]; 0.489 in test [3]; 0.344 in test [5]; -0.124 in test [6]; -0.376 in [7]. Also, the composite z-score in test [8] was -0.131; in test [9], 0.0665; in test [10], 0.275. Moreover, in [4], the z-score is 0.477 (inactive).

Take `COC(=O)[C@@]1(Cc2ccc(OC)cc2)[C@H]2c3cc(C(=O)N4CCCC4)n(CCN4CNCC4=O)c3C[C@H]2CN1C(=O)c1ccccc1`: the composite z-score in test [1] is 1.8; in test [2], 2.4; in test [3], 1.41; in test [5], 1.03; in test [6] it was -0.16; in test [7], 0.656. Besides, the composite z-score in test [8] is -0.711; in [9], -0.462; in [10], 0.949. The z-score in test [4] is 0.908 (inactive).

As to `CC1(C)[C@@H]2CC(C(O)C3C=CC4C(=O)N(c5ccccc5)C(=O)C4N3Nc3ccc([N+](=O)[O-])cc3)=C[C@H]1C2` (stereo not given in full), the composite z-score in test [1] was 0.966; in test [2], 0.217; in [3] it was 0.648; in test [5], 1.11; in test [6], 1.34; in test [7] it was 0.604. Besides, the composite z-score in [8] is 1.38; in [9], -0.104; in test [10], 0.482. Also, the z-score in [4] is -0.547 (inactive).

Consider `CC(C)(C)OC(=O)CC[C@]1(C(=O)N2CCOCC2)N=C(c2ccc(OCCCO)cc2)O[C@H]1c1ccccc1N=[N+]=[N-]`, for which the composite z-score in test [1] is 1.5; in test [2] it was 0.653; in test [3], 0.854; in test [5], 1.18; in test [6], 1.2; in test [7] it was -0.0405. The figures for the composite z-score in [8], in test [9] and in test [10] were 0.0265, 0.283 and 0.936, respectively. The z-score in [4] is -0.921 (inactive).

As to `CN1C(=O)C2C=CC(C(O)c3ccccc3)N(N(c3ccccc3)c3ccccc3)C2C1=O` (stereo not given), the composite z-score in test [1] was 1.59; in test [2], 0.629; in test [3], 0.632; in [5], -0.113; in [6], -0.372; in test [7] it was 0.142. For the same compound, the composite z-score in test [8] stood at 0.455; in test [9], 0.254; in [10] it was 1.07. Also, the z-score in test [4] was 0.597 (inactive).

As to `CCCc1cc2c(n1Cc1cc(F)cc(F)c1)C(C)C1CN(C(=O)c3ccccc3)C(C)(C(=O)OC)C21` (stereo not given), the composite z-score stood at 1.01 in [1]; 1.28 in [2]; 1.33 in test [3]; 1.21 in test [5]; 1.07 in test [6]; 0.0159 in [7]. Further, the composite z-score in [8] was 0.899; in test [9], 0.215; in test [10], 1.27. The z-score in test [4] was -3.1 (inactive).

Take `COc1ccccc1CN1C(=O)c2ccccc2[C@@H](C(=O)NC2CC2)[C@@H]1c1ccc(CO)cc1`: the composite z-score in [1] was 0.743; in test [2], 0.667; in test [3], 0.556; in [5], 1.27; in test [6] it was 1.28; in test [7], 0.521. The composite z-score in [8] is 1.44; in test [9], 1.23; in test [10] it was 0.633. In addition, the z-score in test [4] was 0.0463 (inactive).

Consider `CCc1cccc(NC(=O)O[C@H]2[C@H](OC(=O)Nc3ccccc3-c3ccccc3)[C@@H](OC(=O)Nc3ccccc3-c3ccccc3)[C@@H](OC)O[C@@H]2CO)c1`, for which the composite z-score in test [1] turned out to be 1.29; in test [2], 0.481; in [3], 0.648; in [5] it was 1.13; in test [6], 0.954; in test [7] it was 0.0707. Moreover, the composite z-score in [8] is 1.38; in test [9], -0.0897; in [10], 0.465. Also, the z-score in test [4] is -2.55 (inactive).
